This is an account of results in PubChem BioAssay AID1508600 (Functional Genomics Laboratory (NCATS/FGL), 2020).

In all, about 53,000 sequences went through this assay and about 3,700 (7%) were called active.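 Rule for the calls: active = gene knockdowns whose robust z-score for IL-1 alpha signal is at least 2 or at most -2, so actives lie on both sides; inactive = the rest.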 The full list was thinned out, with actives kept by preference.

This assay is described as follows: Components of the Cytosolic LPS Sensing Pathway: Gene Identification via Genome-wide siRNA Screen.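 Note: robust z of the log signal after scaling to non-targeting control siRNA wells of the plate.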 The following applies: RAW264.7 macrophages, IL-1a HTRF, actives lie on both sides, screened at 100 nM (by protocol), cells primed 5 h with Pam3CSK4 first. The method, boiled down:
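Three distinct siRNAs per gene were tested singly at 100 nM in RAW264.7 macrophages. Following Pam3CSK4 priming and 24 hour LipidA transfection, IL-1a secretion was read by HTRF.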
For orientation: Time-resolved FRET reads energy transfer from a long-lived donor to a nearby acceptor.
In the case of GCCUGUGUAUUACUUUUUUTT against Sned1, the z-score is -0.786 (inactive).
The result for GGUCAUAGCACCAUGUUCUTT against Gata5 reads 0.831 (inactive); that for GCGCGUCAUAAAAAGCAUATT against Lhx6, 1.17 (inactive); that for GGACUUACCUUUAACCAACTT against Slc30a4, 0.42 (inactive).
The result for “GGGAAUGGAAACGGCCAUGTT against Nmt1” reads 2.02 (active); that for GGGUCCCAAACAAUAACUUTT against Aebp1, 1.7 (inactive); that for GCCCAGUUUGGUUAUGUAUTT against Yipf7, 0.115 (inactive).
As for GGAACCAAGGAUGUGAAAGTT against Rab13, the z-score is -2.17 (active).
With CGGCUUAUGAGUUAAAGACTT against Rad51b, the z-score is -1.03 (inactive).
The result for GCCUCUGAAAGUGUAAUUATT against Ccdc103 reads 0.184 (inactive); that for GCAUUUCGAAGUGCCCUUGTT against Gpr146, 1.22 (inactive).
Turning to GCACGUACUGUUCUAGAAGTT against Kcng4, the z-score was 1.48 (inactive).
The result for GGUAACAUACUAAAAGAAGTT against Vmn2r10 reads -1.21 (inactive); that for GGUCGUUAUCACUCUCUAUTT against Pkd1l3, 3.34 (active).
Take CCUCUCAUGUAUCCUGUGATT against Olfr292: the z-score is -0.205 (inactive).
The result for GGAUAAUGAAGAAUGCCAATT against Abca4 reads -0.533 (inactive); that for GCCAAUUUUGAACCACUACTT against Itga8, -0.56 (inactive); that for GACCUUUCUCUUCUUGGCUTT against Olfr434, -2.1 (active).
Take GGACCCAAGAAGUUUUAUUTT against Zbbx: the z-score was 1.3 (inactive).
UCAUUAGUAUCCUCCGUAUTT against Olfr919: the z-score was 0.27 (inactive).
As to GCCGCACGUUUUUGAGUUGTT against Islr2, the z-score is -0.554 (inactive).
Consider GGUUGUACUUGUUUUUCCUTT against Dtwd1, for which the z-score was 1.35 (inactive).
GGAAAACCAGCACAAUUUATT against Cadm1: the z-score was 2.49 (active).
On to GCAUCAAAAUCGGUUUCUGTT against Lkaaear1, for which the z-score was 0.759 (inactive).
As for GGAACUAUCACGUGUUCUATT against Myo7a, the z-score is 0.837 (inactive).
In the case of “GCUCCGUAAGAAGUCUCGUTT against Dhx16”, the z-score was -0.676 (inactive).
The result for CCCAAGCACCAGCCCUAUATT against Frmd8 reads -1.58 (inactive); that for CGGAUACCUAGAGUGCAUCTT against Zfp42, 0.725 (inactive); that for GGAGCCCUGUGUCUUGAGUTT against Ccl19, -0.39 (inactive).
The result for GGAAAACAUUAAGAAGGGCTT against Ccn2 reads 3.41 (active).
